Experimental findings from PubChem BioAssay AID525 (The Scripps Research Institute Molecular Screening Center, 2006) are described below.

Screen size: about 65,000 compounds; about 360 (0.55%) were called active.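 Rule for the calls: active = inhibition above the mean inhibition of all tested compounds plus 3 SD (cut at about 48% in these data); inactive = the rest.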 Shown is part of a subset that was picked to be rich in actives.

For orientation: inhibition means the relative decrease from the control value, in per cent.

For this experiment, the target named is Steroidogenic factor 1 (Homo sapiens) (UniProt Q13285). Put plainly: suppressors of SF-1 driven luciferase transcription – cell-based, CHO-K1, Gal4-SF-1 LBD, luciferase luminescence, primary screen (AID 525).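 Note: 0% = SF-1 transfected cells with DMSO and 100% = mock-transfected cells lacking SF-1.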 To be noted: CHO-K1 Gal4-SF-1 LBD luciferase reporter; at 10 µM; active compounds read high. (In general: In a reporter assay the amount or activity of a reporter protein is the signal.)
Sequence of Steroidogenic factor 1 (Homo sapiens) (Q13285 whole entry, looked up, the tested form may be a part): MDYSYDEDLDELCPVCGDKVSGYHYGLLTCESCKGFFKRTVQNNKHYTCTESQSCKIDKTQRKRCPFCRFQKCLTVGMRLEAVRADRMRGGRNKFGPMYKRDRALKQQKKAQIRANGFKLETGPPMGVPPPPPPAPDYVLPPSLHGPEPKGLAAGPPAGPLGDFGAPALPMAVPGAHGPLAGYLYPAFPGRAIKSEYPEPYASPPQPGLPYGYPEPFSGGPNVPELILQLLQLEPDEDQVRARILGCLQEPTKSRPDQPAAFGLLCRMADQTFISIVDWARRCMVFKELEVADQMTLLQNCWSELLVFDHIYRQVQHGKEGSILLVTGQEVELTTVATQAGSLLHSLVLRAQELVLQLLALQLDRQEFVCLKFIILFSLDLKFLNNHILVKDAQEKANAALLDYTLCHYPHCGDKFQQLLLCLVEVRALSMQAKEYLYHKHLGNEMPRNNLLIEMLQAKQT
Regarding `CCC(=O)Nc1cccc(NC(=O)CSc2nnc(-c3ccc(NS(C)(=O)=O)cc3)n2C)c1`, the inhibition is -2.4% (inactive).

Take `CC(C)(C)n1nc2c(c1NC(=O)c1ccc(S(=O)(=O)N3CCCC3)cc1)CS(=O)C2` (centres undefined): the inhibition was 6.6% (inactive).

Take `Brc1cccc(-c2nnc3n2CCC3)c1`: the inhibition was 3.8% (inactive).

As for `CC1CN(c2cc(=O)n(Cc3ccc(F)cc3)c(=O)[nH]2)CC(C)O1` (centres undefined), the inhibition is -7.1% (inactive).

`CN(C(=O)c1ccccn1)c1nnc(-c2ccccn2)s1`: the inhibition was -56.6% (inactive).

With `COc1ccc(C)c2sc(=NC(=O)c3ccc(C#N)cc3)n(C)c12`, the inhibition is -42.4% (inactive).

Consider `COc1ccc(-c2nc(-c3ccccc3)no2)c(OC)c1`, for which the inhibition is 82.9% (active).

For the compound `CCOC(=O)c1sc(N(Cc2ccccc2)C(=O)CN2C(=O)CN(C)C2=O)nc1C`, the inhibition was 3.4% (inactive).

Regarding `COCc1cc(C)nc(Nc2cc(C)ccc2C)c1C#N`, the inhibition was 3.4% (inactive).

Turning to `COc1ccc(N2CCN(C(=O)CSc3ncnc4c3cnn4-c3ccc(OC)cc3)CC2)cc1`, the inhibition was -9% (inactive).

With `CCOc1cccc(C(=O)Nc2cccnc2)c1`, the inhibition was -6.7% (inactive).

Take `Cc1nnc(SCC(=O)NCc2cccs2)[nH]c1=O`: the inhibition was 13.6% (inactive).

As to `CCCC(=O)C1=C(N(C)c2ccccc2)CC(C)(C)C(C(=O)OC)C1=O` (centres undefined), the inhibition is -2.3% (inactive).

On to `CC(C)(C)NC(=O)Cn1nnc(-c2ccccc2Cl)n1`, for which the inhibition is -50% (inactive).

Turning to `Clc1ccc(Cc2nnc(-c3cccs3)o2)cc1`, the inhibition was -59.5% (inactive).

With `Cc1cccc(CC(=O)Nc2c3c(nn2-c2cccc(Cl)c2)CS(=O)C3)c1` (centres undefined), the inhibition is 13.6% (inactive).

With `COC(=O)c1sc(NC(=O)c2csc3c2CCCC3)nc1C`, the inhibition is -50.9% (inactive).

Take `Cc1noc(NS(=O)(=O)c2ccc(N3CC(O)=C(c4ccccc4)C3=N)cc2)c1C`: the inhibition is 10.1% (inactive).

With `COc1ccc(N2CCN(CCNC(=O)CCN3C(=O)COc4ccccc43)CC2)cc1`, the inhibition is 11.5% (inactive).

For the compound `CC1=C(C(=O)OCc2ccccc2)C(c2ccco2)n2ncnc2N1` (centres undefined), the inhibition is 14.7% (inactive).

In the case of `COCc1cc(C)nc(SCC(=O)Nc2cccc(C)c2)c1C#N`, the inhibition was 2.8% (inactive).

Consider `Cc1cc2nc(-c3ccc(NC(=O)c4cccnc4)cc3)oc2cc1C`, for which the inhibition is -54.8% (inactive).

In the case of `COC(=O)c1ccc(NC(=O)c2ccco2)cc1`, the inhibition was -85.3% (inactive).

Consider `CCOC(=O)N1CCN(C(=O)C2CCCN(c3ncnc4c3sc3cccc(F)c34)C2)CC1` (centres undefined), for which the inhibition is 2.8% (inactive).

With `Cc1cccc(NC(=O)CSC(N)=O)c1C`, the inhibition is 9.5% (inactive).

As to `COc1ccc(-n2ncc3c(N4CCc5ccccc54)ncnc32)cc1`, the inhibition is -59.8% (inactive).

`O=C(COc1ncnc2ccccc12)NC(=O)NCc1ccccc1`: the inhibition is 2.4% (inactive).

Regarding `CCOc1cc(C(=O)N2CCc3cc(OC)c(OC)cc3C2)ccc1OC(F)F`, the inhibition is 77.3% (active).

In the case of `CCCOc1ccc(/C(O)=C2/C(=O)C(=O)N(CCN(C)C)C2c2ccc(OC)c(OC)c2)cc1` (centres undefined), the inhibition is -2.4% (inactive).
